Source: the supplement of paper PMC11732987, “Enantioselective OTUD7B fragment discovery through chemoproteomics screening and high-throughput optimisation” (Communications Chemistry, 2025)

Columns and labels:
Assay in all cases: log2 ratio of Biotin-Ahx-Ub-VS probe labelling (fragment/DMSO); higher = less target engagement (more negative = stronger competition), active = hit call of the paper (q ≤ 0.05, log2 ratio ≤ -1)
Conditions in all cases: compound concentration: 200 uM; treatment time: 3 h
OTUD6B = target: T1, OTUD6B (UniProt Q8N6M0)
T1 sequence (whole entry): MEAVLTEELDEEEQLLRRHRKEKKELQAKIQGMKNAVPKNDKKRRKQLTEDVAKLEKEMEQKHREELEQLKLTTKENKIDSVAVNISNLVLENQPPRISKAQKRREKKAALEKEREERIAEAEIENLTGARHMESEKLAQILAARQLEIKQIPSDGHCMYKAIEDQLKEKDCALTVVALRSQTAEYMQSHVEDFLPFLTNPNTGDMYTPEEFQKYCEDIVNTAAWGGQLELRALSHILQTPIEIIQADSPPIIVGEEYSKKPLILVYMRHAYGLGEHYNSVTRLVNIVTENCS
Method in brief: (§1)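 HEK293T lysate (495 µg per sample, in Tris/CHAPS/IGEPAL buffer with protease inhibitors) was exposed in triplicate for 3 h to fragment at 200 µM or to vehicle, then to Biotin-Ahx-Ub-VS at 0.5 µM final for 1 h. Labelled DUBs were enriched on NeutrAvidin, digested with LysC and trypsin, and analysed by diaPASEF LC-MS/MS. Spectronaut label-free quantities were normalised to the global median, and values are average log2 ratios of fragment over vehicle from an unpaired t-test. Only proteins with ≥2 unique peptides were used.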

OTUD7B = target: T2, OTUD7B (UniProt Q6GQQ9)
T2 sequence (whole entry): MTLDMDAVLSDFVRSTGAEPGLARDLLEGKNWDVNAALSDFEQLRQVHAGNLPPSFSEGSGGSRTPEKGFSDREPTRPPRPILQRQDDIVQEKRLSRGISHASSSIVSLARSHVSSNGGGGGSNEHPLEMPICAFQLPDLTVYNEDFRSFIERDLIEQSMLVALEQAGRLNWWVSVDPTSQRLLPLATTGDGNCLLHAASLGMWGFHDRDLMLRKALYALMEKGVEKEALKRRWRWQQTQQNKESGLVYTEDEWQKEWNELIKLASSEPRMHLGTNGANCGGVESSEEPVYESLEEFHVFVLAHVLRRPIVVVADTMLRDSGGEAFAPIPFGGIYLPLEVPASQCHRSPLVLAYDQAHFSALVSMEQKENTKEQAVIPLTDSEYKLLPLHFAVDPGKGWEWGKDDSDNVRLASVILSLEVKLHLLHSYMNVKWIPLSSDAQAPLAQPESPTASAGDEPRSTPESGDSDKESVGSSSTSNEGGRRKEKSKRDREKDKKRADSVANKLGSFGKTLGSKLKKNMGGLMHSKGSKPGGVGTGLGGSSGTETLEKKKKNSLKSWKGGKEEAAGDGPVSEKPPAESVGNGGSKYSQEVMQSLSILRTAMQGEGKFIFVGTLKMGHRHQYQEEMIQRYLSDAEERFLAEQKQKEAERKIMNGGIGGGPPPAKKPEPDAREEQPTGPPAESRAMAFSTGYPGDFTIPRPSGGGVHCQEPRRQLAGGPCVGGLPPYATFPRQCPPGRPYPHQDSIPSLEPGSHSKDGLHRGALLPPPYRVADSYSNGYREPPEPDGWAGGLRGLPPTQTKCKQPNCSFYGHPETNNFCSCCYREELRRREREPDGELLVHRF
Method in brief: as §1

PRPF8 = PRPF8 (UniProt Q6P2Q9)
Method in brief: as §1

PSMD7 = target: T3, PSMD7 (UniProt P51665)
T3 sequence (whole entry): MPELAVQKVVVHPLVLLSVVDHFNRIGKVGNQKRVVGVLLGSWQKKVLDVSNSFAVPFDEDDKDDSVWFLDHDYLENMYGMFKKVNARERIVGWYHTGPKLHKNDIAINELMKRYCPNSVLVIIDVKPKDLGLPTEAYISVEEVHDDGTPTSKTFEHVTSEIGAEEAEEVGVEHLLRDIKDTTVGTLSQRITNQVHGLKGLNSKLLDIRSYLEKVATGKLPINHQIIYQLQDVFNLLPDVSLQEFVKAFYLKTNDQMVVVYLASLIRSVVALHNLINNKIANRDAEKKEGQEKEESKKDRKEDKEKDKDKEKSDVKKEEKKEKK
Method in brief: as §1

UCHL1 = UCHL1 (UniProt P09936)
Method in brief: as §1

UCHL3 = target: T4, UCHL3 (UniProt P15374)
T4 sequence (whole entry): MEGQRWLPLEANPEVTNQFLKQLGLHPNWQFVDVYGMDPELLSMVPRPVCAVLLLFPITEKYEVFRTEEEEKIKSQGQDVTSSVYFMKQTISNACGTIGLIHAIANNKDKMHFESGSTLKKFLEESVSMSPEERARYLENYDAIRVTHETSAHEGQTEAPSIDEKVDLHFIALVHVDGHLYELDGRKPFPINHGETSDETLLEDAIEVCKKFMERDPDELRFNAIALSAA
Method in brief: as §1

UCHL5 = target: T5, UCHL5 (UniProt Q9Y5K5)
T5 sequence (whole entry): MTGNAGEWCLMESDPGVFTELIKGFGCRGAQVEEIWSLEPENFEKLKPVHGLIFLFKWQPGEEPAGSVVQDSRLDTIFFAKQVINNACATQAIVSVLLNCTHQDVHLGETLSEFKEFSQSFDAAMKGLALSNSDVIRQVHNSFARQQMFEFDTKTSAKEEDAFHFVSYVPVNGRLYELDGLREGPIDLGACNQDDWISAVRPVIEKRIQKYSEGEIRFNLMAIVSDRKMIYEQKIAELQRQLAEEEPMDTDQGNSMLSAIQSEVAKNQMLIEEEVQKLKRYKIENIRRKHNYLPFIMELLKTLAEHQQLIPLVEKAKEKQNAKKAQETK
Method in brief: as §1

USP10 = USP10 (UniProt Q14694)
Method in brief: as §1

USP15 = target: T6, USP15 (UniProt Q9Y4E8)
T6 sequence (whole entry): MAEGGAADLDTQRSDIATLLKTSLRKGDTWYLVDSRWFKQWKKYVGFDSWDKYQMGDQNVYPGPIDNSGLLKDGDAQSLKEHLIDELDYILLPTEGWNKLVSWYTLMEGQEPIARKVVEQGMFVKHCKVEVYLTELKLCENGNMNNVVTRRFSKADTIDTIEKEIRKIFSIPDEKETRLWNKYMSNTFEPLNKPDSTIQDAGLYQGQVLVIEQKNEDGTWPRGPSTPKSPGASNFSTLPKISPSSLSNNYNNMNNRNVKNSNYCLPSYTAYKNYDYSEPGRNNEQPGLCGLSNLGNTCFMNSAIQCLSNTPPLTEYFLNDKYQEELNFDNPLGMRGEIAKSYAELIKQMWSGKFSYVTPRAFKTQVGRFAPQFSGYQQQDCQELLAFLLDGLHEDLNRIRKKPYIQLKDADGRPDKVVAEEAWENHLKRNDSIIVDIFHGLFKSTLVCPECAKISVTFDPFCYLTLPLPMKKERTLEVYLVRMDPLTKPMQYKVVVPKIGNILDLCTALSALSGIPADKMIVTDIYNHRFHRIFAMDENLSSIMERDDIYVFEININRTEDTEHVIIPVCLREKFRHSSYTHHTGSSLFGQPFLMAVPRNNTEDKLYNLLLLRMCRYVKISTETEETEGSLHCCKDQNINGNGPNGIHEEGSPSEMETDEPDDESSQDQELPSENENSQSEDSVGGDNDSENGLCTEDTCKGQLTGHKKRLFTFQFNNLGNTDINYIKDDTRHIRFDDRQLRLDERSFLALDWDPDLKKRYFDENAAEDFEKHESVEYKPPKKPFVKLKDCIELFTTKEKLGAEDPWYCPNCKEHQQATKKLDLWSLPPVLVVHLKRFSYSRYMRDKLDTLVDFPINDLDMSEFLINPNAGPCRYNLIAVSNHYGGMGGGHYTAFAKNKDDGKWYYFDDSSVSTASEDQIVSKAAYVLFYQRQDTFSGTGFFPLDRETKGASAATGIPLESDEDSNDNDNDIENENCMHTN
Method in brief: as §1

USP16 = USP16 (UniProt Q9Y5T5)
Method in brief: as §1

Measured: log2 ratio of Biotin-Ahx-Ub-VS probe labelling

UCHL1, sequence (P09936 whole entry, looked up): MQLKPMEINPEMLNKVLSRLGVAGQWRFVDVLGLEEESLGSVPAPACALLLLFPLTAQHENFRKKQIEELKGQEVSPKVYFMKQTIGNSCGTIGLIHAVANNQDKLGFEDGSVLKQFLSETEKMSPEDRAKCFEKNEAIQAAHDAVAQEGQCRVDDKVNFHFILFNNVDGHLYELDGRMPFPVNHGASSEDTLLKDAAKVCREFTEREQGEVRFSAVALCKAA
USP16, sequence (Q9Y5T5 whole entry, looked up): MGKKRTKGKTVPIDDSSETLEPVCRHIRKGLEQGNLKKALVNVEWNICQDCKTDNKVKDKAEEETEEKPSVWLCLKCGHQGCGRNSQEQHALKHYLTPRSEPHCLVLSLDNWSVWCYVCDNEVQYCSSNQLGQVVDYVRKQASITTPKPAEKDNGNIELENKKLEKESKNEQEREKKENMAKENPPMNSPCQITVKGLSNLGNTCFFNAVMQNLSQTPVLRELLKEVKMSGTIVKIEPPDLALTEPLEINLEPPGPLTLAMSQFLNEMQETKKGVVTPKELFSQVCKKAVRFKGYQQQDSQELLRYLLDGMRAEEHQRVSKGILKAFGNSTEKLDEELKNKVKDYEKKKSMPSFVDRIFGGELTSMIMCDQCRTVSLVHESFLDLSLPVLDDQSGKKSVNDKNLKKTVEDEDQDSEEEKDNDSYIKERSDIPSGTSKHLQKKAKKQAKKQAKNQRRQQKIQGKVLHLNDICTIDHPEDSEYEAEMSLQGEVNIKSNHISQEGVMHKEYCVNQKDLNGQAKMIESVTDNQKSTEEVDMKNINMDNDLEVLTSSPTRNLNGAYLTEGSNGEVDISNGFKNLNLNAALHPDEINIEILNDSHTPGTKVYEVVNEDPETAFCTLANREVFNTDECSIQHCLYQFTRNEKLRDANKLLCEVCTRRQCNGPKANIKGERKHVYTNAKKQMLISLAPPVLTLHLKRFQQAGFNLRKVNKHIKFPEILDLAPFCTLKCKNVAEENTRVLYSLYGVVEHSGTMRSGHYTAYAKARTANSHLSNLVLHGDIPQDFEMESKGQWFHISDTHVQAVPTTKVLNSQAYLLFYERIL
USP10, sequence (Q14694 whole entry): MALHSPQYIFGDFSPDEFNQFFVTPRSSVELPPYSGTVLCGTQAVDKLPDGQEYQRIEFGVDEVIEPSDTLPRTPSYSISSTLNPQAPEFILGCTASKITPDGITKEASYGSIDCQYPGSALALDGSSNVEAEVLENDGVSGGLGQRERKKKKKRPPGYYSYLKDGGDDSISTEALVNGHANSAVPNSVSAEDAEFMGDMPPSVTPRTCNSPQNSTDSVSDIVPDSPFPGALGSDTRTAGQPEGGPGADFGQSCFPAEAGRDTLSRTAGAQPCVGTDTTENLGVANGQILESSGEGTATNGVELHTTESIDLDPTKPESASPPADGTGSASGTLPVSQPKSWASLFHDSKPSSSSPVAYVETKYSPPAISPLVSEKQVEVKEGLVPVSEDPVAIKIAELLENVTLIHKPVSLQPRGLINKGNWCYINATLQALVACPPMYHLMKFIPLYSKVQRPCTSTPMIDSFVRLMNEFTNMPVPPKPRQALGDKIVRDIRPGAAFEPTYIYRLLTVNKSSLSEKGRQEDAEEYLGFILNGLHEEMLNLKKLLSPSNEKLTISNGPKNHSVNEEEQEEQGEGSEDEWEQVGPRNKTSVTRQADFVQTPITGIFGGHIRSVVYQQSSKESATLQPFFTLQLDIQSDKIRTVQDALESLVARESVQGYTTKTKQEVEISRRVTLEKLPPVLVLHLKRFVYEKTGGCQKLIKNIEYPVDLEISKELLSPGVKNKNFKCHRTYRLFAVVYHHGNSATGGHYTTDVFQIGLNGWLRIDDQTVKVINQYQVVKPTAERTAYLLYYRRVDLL

CC(NC(=O)CCl)c1ccc2[nH]ncc2c1 (stereo not given)
inactive: OTUD6B -0.241 | PRPF8 -0.0557 | PSMD7 -0.245 | UCHL3 0.289 | UCHL5 -0.328 | USP10 -0.179 | USP15 -0.271 | USP16 -0.601
active: OTUD7B -1.52 | UCHL1 -1.1
